From PubChem BioAssay
FLuc inh = blocks Photinus pyralis firefly luciferase activity; P08659; purified firefly luciferase, luminescence, 8 min; Potency, µM (titrated, usually from 57.1 µM), without a hit: top-dose activity change, negative = inhibition, actives largely listed as inhibitors; 2.2% of 72,000 active; active = well fitted inhibition curve with a large enough effect; inconclusive = small, poorly fitted or top-dose-only effect; also: % is scaled to controls: 0 for no effect and ±100 for the full control effect; nearly all actives have a fitted effect of over 40% in size
Target sequence (P08659 whole entry, looked up): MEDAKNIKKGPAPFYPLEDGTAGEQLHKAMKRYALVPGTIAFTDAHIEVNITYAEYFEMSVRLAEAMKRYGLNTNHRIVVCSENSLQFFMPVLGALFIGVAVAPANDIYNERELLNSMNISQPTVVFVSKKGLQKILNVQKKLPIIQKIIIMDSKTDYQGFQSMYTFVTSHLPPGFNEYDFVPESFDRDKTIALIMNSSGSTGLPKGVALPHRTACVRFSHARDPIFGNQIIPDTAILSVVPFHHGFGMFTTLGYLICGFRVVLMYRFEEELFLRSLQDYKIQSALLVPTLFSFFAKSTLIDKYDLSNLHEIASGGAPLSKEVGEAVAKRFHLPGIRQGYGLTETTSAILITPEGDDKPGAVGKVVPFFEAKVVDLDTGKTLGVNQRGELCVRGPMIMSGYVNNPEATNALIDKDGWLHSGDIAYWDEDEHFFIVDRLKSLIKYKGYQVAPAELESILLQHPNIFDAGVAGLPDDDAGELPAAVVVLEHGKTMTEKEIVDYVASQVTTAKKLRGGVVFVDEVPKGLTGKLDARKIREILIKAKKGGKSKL
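Firefly luciferase (PKLight detection mix) with 10 uM ATP in pH 7.2 imidazole buffer (KCl, MgCl2, Tween 20, BSA). Compounds tested across a concentration series (qHTS). Luminescence read after 8 min at ambient temperature.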
GBA activity = modulators of human glucocerebrosidase; Potency, µM; purified enzyme, resorufin glucoside fluorescence (screen aimed at inhibitors), 20 min; P04062; 1.1% of 48,000 active; in the data active = potency below about 15 µM; inconclusive = mostly about 16 µM to 33 µM;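 also: the screen sought inhibitors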
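Normal human glucocerebrosidase (0.2 nM final) was assayed with resorufin β-D-glucopyranoside (30 uM final) in 50mM citric acid/KH2PO4, 10mM sodium taurocholate, 0.01% tween-20, pH 5.9. Compounds were titrated; fluorescence (Ex 548, Em 600) read after 20 min at RT.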
PK Bst = pyruvate kinase (B. stearothermophilus) modulation; purified pyruvate kinase, luminescence ATP production; ribose 5-phosphate activator present at AC10; Potency, µM; 1.2% of 51,000 active; AID 361; in the data active = potency below about 11 µM; inconclusive = mostly about 12 µM to 25 µM;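 the screen sought inhibitors and activators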;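 also: scaled between full activation by ribose 5 phosphate and full inhibition by luteolin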
* marks the source's active call; other numbers are inactive results; ! = not active in a repeat; [ ] = remark or other dose. This is a sample that favours compounds with a hit; in the whole collection about 3.2% have one here. Potency is read from the fitted curve at half-maximal effect.

Screening CCn1c(C)nc2cc(-c3nc4n(n3)Cc3ccccc3-4)ccc21 returned FLuc inh 0.05µM* and PK Bst 0.095*.
For O=[N+]([O-])c1ccc(NN=C2c3ccccc3Cc3ccccc32)c([N+](=O)[O-])c1 the results were FLuc inh 1%[11.4 µM].
For CCOc1ccc(C(=O)Nc2cc(C)on2)cc1OCC the results were FLuc inh 0%, GBA activity >77 and PK Bst inactive.
`O=C(Nc1cccc2cccnc12)c1cccnc1` gave FLuc inh -1%, GBA activity >77 and PK Bst 9.7*.
For Cn1c(=O)cnc2cnc(Oc3ccccc3)nc21 the results were FLuc inh 0%[11.4 µM].
Screening CCN(CC)CCC[C@H](C)Nc1c2ccc(Cl)cc2nc2ccc(OC)cc12 returned FLuc inh 6.3µM*!.
Screening Cc1cc(NC(=O)c2ccco2)ncc1NC(=O)CCc1ccccc1 returned FLuc inh -7%, GBA activity >77 and PK Bst >57.
`Nc1ncnc2nc[nH]c12.Nc1ncnc2nc[nH]c12.[Cl][Pt]([Cl])([Cl])[Cl]` gave FLuc inh -4%[11.4 µM].
`O=C(NCCCn1ccnc1)c1cccnc1` gave FLuc inh 0%[25.5 µM] and PK Bst >26.
For O=C(NC1=NCCS1)c1ccc(OCC2CCCO2)cc1 (stereo not drawn) the results were FLuc inh 25µM* and GBA activity inconclusive.
`CCN1/C(=C/C(C)=O)Sc2ccc(OC)cc21` gave FLuc inh -7%, GBA activity >77 and PK Bst >11.
For Cc1nc2cncnc2n(Cc2ccccc2)c1=O the results were FLuc inh 2%[11.4 µM].
COc1ccc(-c2csc(C3=C(O)CN(Cc4ccc(S(N)(=O)=O)cc4)C3=N)n2)cc1OC was read as FLuc inh -4%, GBA activity >77 and PK Bst >57.
`N#Cc1nc(Cc2ccccc2)oc1N1CCN(c2ccccc2)CC1` gave FLuc inh 4%, GBA activity >77 and PK Bst >57.
For Cc1ccc(NC(=O)Cn2cccc2)cc1C the results were FLuc inh -14% and PK Bst >57.
Screening NCCCCN returned FLuc inh -6%.
For CCN(CC)c1ccc(NC(=O)c2ccccc2F)cc1 the results were FLuc inh 16µM*, GBA activity >77 and PK Bst inactive.
`C[C@H](N)C1CCC(C(=O)Nc2ccncc2)CC1` (stereo partly drawn) gave FLuc inh -3%.
Screening CN(C)CCSCCO returned FLuc inh 2%[11.4 µM].
`O=C(Nc1ccccn1)c1cccnc1` gave FLuc inh -2%, GBA activity >77 and PK Bst >57.
`COCCn1c(=O)c(-c2cc(F)cc(F)c2)nc2cnc(OCc3ccccc3)nc21` gave FLuc inh 1%[11.4 µM].
Cn1c(=O)c(-c2ccc(F)cc2)nc2cnc(N3CCOCC3)nc21 was read as FLuc inh -2%[11.4 µM].
For COCC(=O)NCCNc1nc2ccc(C)cc2cc1C the results were FLuc inh -3% and GBA activity 2.8*.
For C/C(=C\C(=O)Nc1nccs1)c1ccccc1 the results were FLuc inh 25µM*, GBA activity >77 and PK Bst inactive.
`COc1ccc(-c2nc3cnc(OCc4ccccc4)nc3n(CCC#N)c2=O)cc1` gave FLuc inh 0%[11.4 µM].
Screening CC(=O)OC[C@@H]1O[C@H](C/C=N\O[C@@H](C)c2cc(-c3c(C)cc(C)cc3C)no2)C=C[C@@H]1OC(C)=O returned FLuc inh 2%[11.4 µM].
Screening COc1cccc(Nc2ncc3nc(-c4ccc(F)cc4)c(=O)n(CCC#N)c3n2)c1 returned FLuc inh 0%[11.4 µM].
For CCOC(=O)N1CCN(C(=O)CSc2nnc(-c3ccc(C(C)(C)C)cc3)o2)CC1 the results were FLuc inh 1.3µM*.
`CN(C)c1ccc(C=Nc2cnn(C)c2C(N)=O)cc1` gave FLuc inh -18%[25.5 µM] and PK Bst inactive.
`NS(=O)(=O)c1ccc(N=Nc2cc3ccccc3c(C(=O)O)c2O)cc1` gave FLuc inh 0%[11.4 µM].
CC(=O)c1cccc(NC(=O)c2cc3ccccn3n2)c1 was read as FLuc inh 3.2µM*.
`O=C1c2cccc3c(Cl)ccc(c23)C(=O)N1O` gave FLuc inh 0%, GBA activity >77 and PK Bst 5.1*.
For Cc1ncsc1C(=O)Nc1nc2c(s1)CC(C)CC2 (stereo not drawn) the results were FLuc inh 10µM*, GBA activity >77 and PK Bst 10*.
For CS(=O)(=O)Nc1c(O)ccc2c1CCC[C@H]2C1=NCCN1 the results were FLuc inh 3%.
Screening C[C@H](O/N=C1/[C@H]2O[C@@H]2[C@@H](O)[C@H]2[C@H]1CCn1c(=O)n(-c3ccccc3)c(=O)n12)c1cn([C@H](CO)Cc2ccccc2)nn1 returned FLuc inh 1%[11.4 µM].
Screening Cc1ccc(C(=O)Nc2ccc3c(c2)OCO3)o1 returned FLuc inh 13µM*.
For COc1ccc2oc(=O)c(NC(=O)C3CCCCC3)cc2c1 the results were FLuc inh 3%, GBA activity 5.2* and PK Bst >57.
CCOC(=O)c1ccc(NC(=O)C2CCN(S(=O)(=O)CC)CC2)cc1 was read as FLuc inh -1%, GBA activity inactive and PK Bst >57.
O=C(O)CCC(=O)N1CCC[C@H]1C(=O)O was read as FLuc inh 1%.
Screening COc1ccc(Oc2ncc3nc(-c4cccc(C#N)c4)c(=O)n(Cc4cccc(OC)c4)c3n2)cc1 returned FLuc inh 0%[11.4 µM].
Screening COc1cccc(-c2nc(NCCN3CCOCC3)c3ccccc3n2)c1 returned FLuc inh -1%[2.29 µM].
For C#CCCCO/N=C1/C[C@@H](O)[C@@H](O)[C@@H]2[C@@H]3C(=O)N(CC)C(=O)[C@H]3CC[C@H]12 the results were FLuc inh 2%[11.4 µM].
c1ccc2c(c1)Cc1cc(CN3CCOCC3)ccc1-2 was read as FLuc inh 13µM*.
For COc1ccccc1Nc1nnc(SCC(=O)N2CCCC2)s1 the results were FLuc inh -5%, GBA activity >77 and PK Bst >57.
Screening C=CCNC(=O)c1ccc(OC)cc1OC returned FLuc inh 0%, GBA activity >77 and PK Bst >57.
Cc1noc(C)c1C(=O)OCC(=O)c1c[nH]c2ccccc12 was read as FLuc inh 16µM* and GBA activity 8.3*.
Screening CCN(CC)CCOC(=O)[C@@H](c1ccccc1)C1CCCCC1 returned FLuc inh 4%[25.5 µM].
CCc1nnc(NC(=O)Cn2nnc(-c3ccccc3F)n2)s1 was read as FLuc inh 2%, GBA activity 4.5* and PK Bst >57.
Screening CCOc1ccc(CCNC(=O)C2CCCN(c3nn4c(=O)cc(C)nc4s3)C2)cc1 (stereo not drawn) returned FLuc inh 0%, GBA activity >77 and PK Bst >57.
For Nc1nc(-c2ccc3ccccc3c2)cc(-c2cc(-c3ccc4ccccc4c3)nc(N)n2)n1 the results were FLuc inh 3%[11.4 µM].
Screening Cn1c(=O)c(-c2ccccc2)nc2cnc(N3CCOCC3)nc21 returned FLuc inh 1%[11.4 µM].
`CN(C)Cc1ccccc1-c1cc(-n2ccnc2)ncn1` gave FLuc inh 1%[2.29 µM].
Screening Fc1ccc(-c2nc3n(n2)Cc2ccccc2-3)cc1 returned FLuc inh 4µM*, GBA activity >77 and PK Bst 2.5*.
